Holding throughout (assay): NCI-60 one-dose screen, 48 h (100 = growth as untreated, 0 = no growth, -100 = all killed)
Settings in all cases: 10 µM unless noted

The test system of assay [1] is NCI-H23 lung.
In assay [2] the test system is NCI-H226 lung.
The test system of assay [3] is NCI-H322M lung.
The test system of assay [4] is HOP-62 NSCLC.
In assay [5] the test system is NCI-H460 lung.
Assay [6] has as its system NCI-H522 lung.
Assay [7] relates to A549/ATCC NSCLC.
The test system of assay [8] is 786-0 renal.
The test system of assay [9] is COLO 205 colon.

Each structure is given as a SMILES string. The panel holds about 83,000 compounds, 20% with a hit somewhere; the sample as a whole holds those more often.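 Values shown are percent growth following 48 h exposure of cells in 96-well plates to a single concentration of compound; below 10 was considered active.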 Unmarked numbers belong to inactive results. The source made the active and inactive calls.

The results in this text go back to PubChem BioAssay (NCI).

Regarding `COc1ccc(NC(=O)c2sc3c(=O)[nH]c(C(F)(F)F)nc3c2C)cc1`, the growth in [1] is 93.4%; in [2] it was 97.7%; in assay [3], 107%; in assay [4], 107%; in assay [5] it was 115%; in assay [6], 79.5%. Moreover, the growth in [7] is 95.2%; in [8], 103%; in [9] it was 114%.
For `O=C(CSc1nc2c(n1Nc1ccccc1)-c1ccccc1SC2)Nc1nccs1`, the growth is 91.2% in [1]; 93.6% in assay [2]; 99.7% in assay [3]; 101% in assay [4]; 99.4% in assay [5]; 95.2% in [6]. Moreover, the results for the growth in assay [7], in assay [8] and in assay [9] were 96.6%, 96.8% and 121%, respectively.
For `c1ccc(CCn2cccc2)nc1`, the growth in assay [1] was 106%; in assay [2], 107%; in assay [3] it was 122%; in assay [4], 98%; in assay [5], 123%; in assay [6], 106%. For the same compound, the growth in assay [7] was 109%; in assay [8], 103%; in assay [9], 94.8%.
Regarding `COc1ccc(C(=O)OC2C(OC3C(O)COC(O[C@H]4C[C@H]5[C@@H]6CC=C7C[C@@H](O)CC[C@]7(C)[C@H]6CC[C@]5(C)[C@H]4[C@H](C)C(=O)CCC(C)C)C3OC(=O)C(C)C)OCC(O)C2O)cc1` (stereo partly specified), the growth in assay [1] was 43.1%; in [2] it was 10.9%; in [3], 58.6%; in assay [4] it was -14.2% (active); in assay [5], 0.329% (active); in [6] it was -46.1% (active). Moreover, the growth is 16.1% in assay [7], -1.64% (active) in [8] and -47.9% (active) in assay [9].
